Experimental data: PubChem BioAssay (EPA / NIEHS)
Values joined by “and” are separate entries in the source; they are usually repeats but may differ in a detail not shown here. Equal values may be shown once. Results filed as inconclusive are left out. Some compounds were tested as several samples or in several runs, with calls that do not always agree. Active and inactive are the calls of the source. Rule for the calls, unless noted: active = hit-call score of the fitted dose curve at least 0.9, where 1 is the maximum; inactive = score below 0.9.

Experiments:
[1] = BSK_4H_Eotaxin3: BioMAP Diversity Plus: 4H Assay for Eotaxin 3 Biomarker Activity (AID 2283000); details: primary human endothelial cells (HUVEC); actives raise or lower the signal
How it was run: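 Chemicals were added to human umbilical vein endothelium cultures, and Eotaxin-3 was quantified by ELISA at 24 h. Values were derived by bidirectional fitting with DMSO serving as negative control and activity baseline.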

[2] = target: human Peroxisome Proliferator-activated Receptor alpha (PPARa), PPARA (gene 5465) (UniProt Q07869); assay: ATG_PPARa_TRANS: Attagene TRANS-FACTORIAL HepG2 Assay for human Peroxisome Proliferator-activated Receptor alpha (PPARa) (AID 2283001; active = hit-call score of the fitted dose curve at least 0.9, where 1 is the maximum)
human Peroxisome Proliferator-activated Receptor alpha (PPARa), PPARA (gene 5465), sequence (Q07869 whole entry, looked up, the tested form may be a part): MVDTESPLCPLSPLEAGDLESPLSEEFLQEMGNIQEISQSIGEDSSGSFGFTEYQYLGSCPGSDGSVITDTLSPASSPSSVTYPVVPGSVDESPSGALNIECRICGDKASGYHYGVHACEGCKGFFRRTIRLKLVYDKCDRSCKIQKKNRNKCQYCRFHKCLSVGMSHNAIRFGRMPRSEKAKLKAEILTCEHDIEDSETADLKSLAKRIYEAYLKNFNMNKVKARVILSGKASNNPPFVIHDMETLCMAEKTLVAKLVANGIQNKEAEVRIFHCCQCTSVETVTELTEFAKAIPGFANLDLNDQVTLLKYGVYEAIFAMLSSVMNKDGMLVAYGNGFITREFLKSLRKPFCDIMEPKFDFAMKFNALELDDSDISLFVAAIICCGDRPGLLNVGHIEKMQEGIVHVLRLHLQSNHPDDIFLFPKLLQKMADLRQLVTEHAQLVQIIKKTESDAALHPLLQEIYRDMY
How it was run: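 HepG2 cells transiently transfected with multiplexed GAL4-UAS reporter units and chimeric NR-Gal4 constructs were dosed for 24 h. Reporter mRNA was measured by RT-PCR with fluorescent labelling and capillary electrophoresis; gain of signal fitted against DMSO.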

[3] = read-out: Intercellular Adhesion Molecule 1 (ICAM1), ICAM1 (gene 3383); assay: BSK_3C_ICAM1: BioMAP Diversity Plus: 3C Assay for Intercellular Adhesion Molecule 1 (ICAM1) Biomarker Activity (AID 2283003); details: primary human endothelial cells (HUVEC); actives raise or lower the signal
How it was run: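 Human vascular endothelial primary cells, 3C conditions, 24 h treatment. ICAM-1 by ELISA.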

[4] = BSK_3C_Proliferation: Cell Proliferation Assessment in the BioMAP Diversity Plus: 3C Assay (AID 2283006); details: primary human endothelial cells (HUVEC);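 for AC50: potency may reflect either rise or fall in cell number versus DMSO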
How it was run: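 Proliferation of human vascular endothelial primary cells after 48 h dosing, quantified as SRB-stained protein at 560 nm relative to DMSO.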

[5] = target: Peroxisome proliferator-activated receptor gamma (Homo sapiens) (UniProt P37231); assay: ATG_PPARg_TRANS: Attagene TRANS-FACTORIAL HepG2 Assay for human Peroxisome Proliferator-activated Receptor-gamma (PPARg) (AID 2283007; active = hit-call score of the fitted dose curve at least 0.9, where 1 is the maximum)
Peroxisome proliferator-activated receptor gamma (Homo sapiens), sequence (P37231 whole entry, looked up, the tested form may be a part): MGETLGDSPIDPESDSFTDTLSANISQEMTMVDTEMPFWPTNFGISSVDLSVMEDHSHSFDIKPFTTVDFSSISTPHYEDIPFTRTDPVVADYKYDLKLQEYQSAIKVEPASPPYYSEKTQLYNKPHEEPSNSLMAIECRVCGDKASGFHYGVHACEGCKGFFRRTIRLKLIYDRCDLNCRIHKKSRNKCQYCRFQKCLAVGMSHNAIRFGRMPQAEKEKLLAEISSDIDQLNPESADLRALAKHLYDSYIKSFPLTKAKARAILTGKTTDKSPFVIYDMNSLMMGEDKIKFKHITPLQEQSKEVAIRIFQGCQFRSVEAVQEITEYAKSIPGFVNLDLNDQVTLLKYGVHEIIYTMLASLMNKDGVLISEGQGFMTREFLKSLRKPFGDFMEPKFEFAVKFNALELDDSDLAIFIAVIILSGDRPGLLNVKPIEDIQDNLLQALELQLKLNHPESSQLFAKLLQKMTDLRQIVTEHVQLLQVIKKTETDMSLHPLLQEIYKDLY
How it was run: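 HepG2 cells are transiently transfected with GAL4-UAS reporter units driven by chimeric NR-Gal4 fusions and dosed for 24 h. Reporter mRNA is quantified by RT-PCR, 6-FAM labelling, HpaI digestion and capillary electrophoresis. Induction is scored against DMSO.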

[6] = target: Nuclear receptor subfamily 1 group I member 2 (Homo sapiens) (UniProt O75469); assay: ATG_PXR_TRANS: Attagene TRANS-FACTORIAL HepG2 Assay for human Pregnane X Receptor (PXR) (AID 2283008; active = hit-call score of the fitted dose curve at least 0.9, where 1 is the maximum)
Nuclear receptor subfamily 1 group I member 2 (Homo sapiens), sequence (O75469 whole entry, looked up, the tested form may be a part): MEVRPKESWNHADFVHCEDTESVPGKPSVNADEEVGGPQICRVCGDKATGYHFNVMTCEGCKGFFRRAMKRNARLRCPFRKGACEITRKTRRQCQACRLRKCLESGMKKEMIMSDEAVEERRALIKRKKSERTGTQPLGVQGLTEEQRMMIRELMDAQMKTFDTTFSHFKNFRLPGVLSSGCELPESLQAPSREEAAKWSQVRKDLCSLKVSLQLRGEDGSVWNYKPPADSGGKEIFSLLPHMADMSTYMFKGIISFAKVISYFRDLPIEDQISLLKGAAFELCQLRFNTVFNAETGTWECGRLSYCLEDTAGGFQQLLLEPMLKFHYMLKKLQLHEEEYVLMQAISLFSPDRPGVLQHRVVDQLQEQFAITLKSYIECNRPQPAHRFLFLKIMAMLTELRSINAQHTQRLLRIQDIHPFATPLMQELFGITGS
How it was run: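 HepG2 cells transiently transfected with GAL4-UAS reporter units and PXR-Gal4 chimera, exposed 24 h. Reporter mRNA quantified by RT-PCR, fluorescent labelling, HpaI digestion and capillary electrophoresis; gain of signal vs DMSO.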

[7] = target: human RAR-related Orphan Receptor gamma (RORg), RORC (gene 6097) (UniProt P51449); assay: ATG_RORg_TRANS: Attagene TRANS-FACTORIAL HepG2 Assay for human RAR-related Orphan Receptor gamma (RORg) (AID 2283011; active = hit-call score of the fitted dose curve at least 0.9, where 1 is the maximum)
human RAR-related Orphan Receptor gamma (RORg), RORC (gene 6097), sequence (P51449 whole entry, looked up, the tested form may be a part): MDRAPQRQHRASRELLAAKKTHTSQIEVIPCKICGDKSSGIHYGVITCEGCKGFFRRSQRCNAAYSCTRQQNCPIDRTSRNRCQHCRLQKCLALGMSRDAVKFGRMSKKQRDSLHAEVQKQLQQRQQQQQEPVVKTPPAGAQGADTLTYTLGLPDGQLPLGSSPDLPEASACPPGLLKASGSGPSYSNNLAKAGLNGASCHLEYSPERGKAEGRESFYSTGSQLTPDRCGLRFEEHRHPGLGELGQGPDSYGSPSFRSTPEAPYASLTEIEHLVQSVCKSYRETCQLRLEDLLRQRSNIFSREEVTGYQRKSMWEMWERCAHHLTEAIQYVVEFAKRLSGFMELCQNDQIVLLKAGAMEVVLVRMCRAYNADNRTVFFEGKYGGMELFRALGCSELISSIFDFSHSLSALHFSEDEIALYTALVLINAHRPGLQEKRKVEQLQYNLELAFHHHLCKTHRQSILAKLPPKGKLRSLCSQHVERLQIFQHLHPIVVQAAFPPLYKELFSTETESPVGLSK
How it was run: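 First, HepG2 liver cells were transfected with GAL4-UAS-driven reporter constructs and the RORg-Gal4 fusion. Next, they were treated with chemical for 24 h. Finally, reporter mRNA was quantified by RT-PCR and capillary electrophoresis, with upward activity fitted against DMSO.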

[8] = read-out: E-selectin (Homo sapiens) (UniProt P16581); assay: BSK_3C_Eselectin: BioMAP Diversity Plus: 3C Assay for Eselectin Biomarker Activity (AID 2283015); details: primary human endothelial cells (HUVEC); actives raise or lower the signal
How it was run: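 ELISA read-out of E-selectin on endothelial monolayers after 24 h chemical treatment. Human umbilical vein primary cells served as the system, with DMSO defining baseline activity for bidirectional fitting.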

[9] = read-out: Interleukin-1 alpha (IL1a), IL1A (gene 3552); assay: BSK_BE3C_IL1a: BioMAP Diversity Plus: BE3C Assay for Interleukin-1 alpha (IL1a) Biomarker Activity (AID 2283016); details: primary human bronchial epithelial cells; actives raise or lower the signal
How it was run: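 Cultures of primary human bronchial epithelial cells receive test chemical. After 24 h, IL-1a is quantified by ELISA, while parallel wells are fixed in TCA and SRB-stained for total protein. Changes in either direction are fitted relative to DMSO.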

[10] = read-out: Monocyte Chemoattractant Protein-1 (MCP1), CCL2 (gene 6347); assay: BSK_3C_MCP1: BioMAP Diversity Plus: 3C Assay for Monocyte Chemoattractant Protein-1 (MCP1) Biomarker Activity (AID 2283017); details: primary human endothelial cells (HUVEC); actives raise or lower the signal
How it was run: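 ELISA read-out of MCP-1 from human umbilical vein endothelial cell cultures harvested 24 h post-dosing. Gain or loss of signal was fitted relative to DMSO.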

[11] = read-out: Monocyte Chemoattractant Protein-1 (MCP1), CCL2 (gene 6347); assay: BSK_4H_MCP1: BioMAP Diversity Plus: 4H Assay for Monocyte Chemoattractant Protein-1 (MCP1) Biomarker Activity (AID 2283018); details: primary human endothelial cells (HUVEC); actives raise or lower the signal
How it was run: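 Readout: MCP-1 ELISA on compound-treated HUVEC, sampled 24 h post-dosing. Baseline and negative control DMSO; bidirectional fit. Overt toxicity checked alongside by sulforhodamine B protein staining at time of biomarker measurement.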

[12] = read-out: Human Leukocyte Antigen - DR isotype (HLADR), HLA-DRA (gene 3122); assay: BSK_3C_HLADR: BioMAP Diversity Plus: 3C Assay for Human Leukocyte Antigen - DR isotype (HLADR) Biomarker Activity (AID 2283019); details: primary human endothelial cells (HUVEC); actives raise or lower the signal
How it was run: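 ELISA readout of surface HLA-DR on human umbilical vein endothelium, taken 24 h after chemical treatment. Gain- and loss-of-signal were both fitted relative to DMSO.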

[13] = read-out: Interleukin-8 (IL8), CXCL8 (gene 3576); assay: BSK_3C_IL8: BioMAP Diversity Plus: 3C Assay for Interleukin-8 (IL8) Biomarker Activity (AID 2283020); details: primary human endothelial cells (HUVEC); actives raise or lower the signal
How it was run: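 Human vascular endothelial cells (umbilical vein) in the 3C system; IL-8 level detected by ELISA at 24 h post-dose, with DMSO as baseline.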

[14] = target: human Retinoic Acid Receptor beta (RARb), RARB (gene 5915) (UniProt P10826); assay: ATG_RARb_TRANS: Attagene TRANS-FACTORIAL HepG2 Assay for human Retinoic Acid Receptor beta (AID 2283004; active = hit-call score of the fitted dose curve at least 0.9, where 1 is the maximum)
How it was run: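 Transient transfection of HepG2 with multiple reporter units → chemical dosing, 24 h → total RNA isolation → RT with oligo(dT) → reporter-specific PCR, 6-FAM primer extension, HpaI digest → capillary electrophoresis. Positive direction vs DMSO control.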

[15] = target: human Retinoic Acid Receptor gamma (RARg), RARG (gene 5916) (UniProt P13631); assay: ATG_RARg_TRANS: Attagene TRANS-FACTORIAL HepG2 Assay for human Retinoic Acid Receptor gamma (RARg) (AID 2283009; active = hit-call score of the fitted dose curve at least 0.9, where 1 is the maximum)
human Retinoic Acid Receptor gamma (RARg), RARG (gene 5916), sequence (P13631 whole entry, looked up, the tested form may be a part): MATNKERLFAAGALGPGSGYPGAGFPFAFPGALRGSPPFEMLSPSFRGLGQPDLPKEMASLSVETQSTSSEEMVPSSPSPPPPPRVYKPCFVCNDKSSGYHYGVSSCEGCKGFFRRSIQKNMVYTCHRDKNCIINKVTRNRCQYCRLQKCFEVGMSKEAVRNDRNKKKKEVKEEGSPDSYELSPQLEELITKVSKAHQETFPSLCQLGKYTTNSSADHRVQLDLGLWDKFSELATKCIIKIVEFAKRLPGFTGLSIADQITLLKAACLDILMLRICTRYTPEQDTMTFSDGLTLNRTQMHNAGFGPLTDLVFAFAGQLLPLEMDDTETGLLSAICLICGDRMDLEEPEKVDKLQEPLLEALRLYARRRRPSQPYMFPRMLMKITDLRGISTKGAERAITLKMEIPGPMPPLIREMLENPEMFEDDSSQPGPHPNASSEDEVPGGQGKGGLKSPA
How it was run: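 HepG2, RARg-GAL4 TRANS system, 24 h exposure; reporter mRNA by RT-PCR + CE fluorescence; increase over DMSO.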

[16] = target: human RAR-related Orphan Receptor beta (RORb), RORB (gene 6096) (UniProt Q92753); assay: ATG_RORb_TRANS: Attagene TRANS-FACTORIAL HepG2 Assay for human RAR-related Orphan Receptor beta (RORb) (AID 2283010; active = hit-call score of the fitted dose curve at least 0.9, where 1 is the maximum)
human RAR-related Orphan Receptor beta (RORb), RORB (gene 6096), sequence (Q92753 whole entry, looked up, the tested form may be a part): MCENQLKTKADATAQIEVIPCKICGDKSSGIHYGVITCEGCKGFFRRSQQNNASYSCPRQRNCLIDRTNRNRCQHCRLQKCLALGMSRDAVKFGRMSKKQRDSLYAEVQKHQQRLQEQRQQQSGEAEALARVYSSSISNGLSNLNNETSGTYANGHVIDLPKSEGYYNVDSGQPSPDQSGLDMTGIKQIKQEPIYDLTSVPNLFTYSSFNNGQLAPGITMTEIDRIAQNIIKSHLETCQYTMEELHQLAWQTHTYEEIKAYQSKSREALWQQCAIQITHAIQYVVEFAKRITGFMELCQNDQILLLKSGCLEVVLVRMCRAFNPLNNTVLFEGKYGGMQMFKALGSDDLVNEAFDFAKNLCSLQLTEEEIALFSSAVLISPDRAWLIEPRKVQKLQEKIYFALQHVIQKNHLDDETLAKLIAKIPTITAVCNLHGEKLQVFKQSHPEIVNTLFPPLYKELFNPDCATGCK
How it was run: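 In this TRANS-format test, human HepG2 cells express chimeric NR-Gal4 fusion proteins driving GAL4-UAS reporters. After 24 h dosing, reporter transcripts are measured by fluorescent RT-PCR/capillary electrophoresis, with DMSO as negative control.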

[17] = target: Retinoic acid receptor RXR-alpha (Homo sapiens) (UniProt P19793); assay: ATG_RXRa_TRANS: Attagene TRANS-FACTORIAL HepG2 Assay for human Retinoid X Receptor alpha (RXRa) (AID 2283012; active = hit-call score of the fitted dose curve at least 0.9, where 1 is the maximum)
Retinoic acid receptor RXR-alpha (Homo sapiens), sequence (P19793 whole entry, looked up, the tested form may be a part): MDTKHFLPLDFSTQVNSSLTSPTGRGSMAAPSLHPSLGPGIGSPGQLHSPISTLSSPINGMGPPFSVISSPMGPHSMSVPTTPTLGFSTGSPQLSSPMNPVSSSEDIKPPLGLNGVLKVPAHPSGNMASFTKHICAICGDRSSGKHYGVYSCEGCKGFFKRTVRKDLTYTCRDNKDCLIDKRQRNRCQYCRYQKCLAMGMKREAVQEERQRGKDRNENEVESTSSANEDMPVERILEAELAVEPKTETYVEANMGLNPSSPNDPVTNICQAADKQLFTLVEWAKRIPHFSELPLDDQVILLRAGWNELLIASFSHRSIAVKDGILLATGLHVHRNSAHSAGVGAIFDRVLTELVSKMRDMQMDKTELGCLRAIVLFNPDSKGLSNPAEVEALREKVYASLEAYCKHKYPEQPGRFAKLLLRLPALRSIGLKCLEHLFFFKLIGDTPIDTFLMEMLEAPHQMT
How it was run: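 Cells (HepG2) carried transiently transfected GAL4-responsive reporter units. Following a 24 h chemical incubation, reporter mRNA induction was read via RT-PCR fragment analysis; DMSO served as negative control and baseline.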

[18] = target: human Thyroid Receptor alpha (THRa1), THRA (gene 7067) (UniProt P10827); assay: ATG_THRa1_TRANS: Attagene TRANS-FACTORIAL HepG2 Assay for human Thyroid Receptor alpha (THRa1) (AID 2283014; active = hit-call score of the fitted dose curve at least 0.9, where 1 is the maximum)
human Thyroid Receptor alpha (THRa1), THRA (gene 7067), sequence (P10827 whole entry, looked up, the tested form may be a part): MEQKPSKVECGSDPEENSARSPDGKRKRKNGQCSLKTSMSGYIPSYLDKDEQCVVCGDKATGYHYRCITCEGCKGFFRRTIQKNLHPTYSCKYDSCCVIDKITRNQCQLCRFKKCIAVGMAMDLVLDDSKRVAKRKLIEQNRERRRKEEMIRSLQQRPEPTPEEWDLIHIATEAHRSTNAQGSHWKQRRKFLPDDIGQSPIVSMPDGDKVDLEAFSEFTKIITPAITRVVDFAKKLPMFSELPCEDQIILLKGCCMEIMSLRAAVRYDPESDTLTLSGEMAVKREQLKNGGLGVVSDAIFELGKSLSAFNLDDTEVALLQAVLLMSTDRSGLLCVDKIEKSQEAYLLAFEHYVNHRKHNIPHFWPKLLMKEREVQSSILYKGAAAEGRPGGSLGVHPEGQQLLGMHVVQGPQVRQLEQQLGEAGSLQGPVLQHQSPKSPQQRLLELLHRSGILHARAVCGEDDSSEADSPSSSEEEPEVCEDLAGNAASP
How it was run: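 Reporter transcript induction, read by capillary electrophoresis of 6-FAM-labelled RT-PCR products, reflects activity of a transfected THRa1-Gal4 fusion in HepG2 liver cells. Cells were dosed for 24 h; activity was fitted in the positive direction against DMSO.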

[19] = target: human Peroxisome Proliferator-activated Receptor delta (PPARd), PPARD (gene 5467) (UniProt Q03181); assay: ATG_PPARd_TRANS: Attagene TRANS-FACTORIAL HepG2 Assay for human Peroxisome Proliferator-activated Receptor delta (PPARd) (AID 2283002; active = hit-call score of the fitted dose curve at least 0.9, where 1 is the maximum)
human Peroxisome Proliferator-activated Receptor delta (PPARd), PPARD (gene 5467), sequence (Q03181 whole entry, looked up, the tested form may be a part): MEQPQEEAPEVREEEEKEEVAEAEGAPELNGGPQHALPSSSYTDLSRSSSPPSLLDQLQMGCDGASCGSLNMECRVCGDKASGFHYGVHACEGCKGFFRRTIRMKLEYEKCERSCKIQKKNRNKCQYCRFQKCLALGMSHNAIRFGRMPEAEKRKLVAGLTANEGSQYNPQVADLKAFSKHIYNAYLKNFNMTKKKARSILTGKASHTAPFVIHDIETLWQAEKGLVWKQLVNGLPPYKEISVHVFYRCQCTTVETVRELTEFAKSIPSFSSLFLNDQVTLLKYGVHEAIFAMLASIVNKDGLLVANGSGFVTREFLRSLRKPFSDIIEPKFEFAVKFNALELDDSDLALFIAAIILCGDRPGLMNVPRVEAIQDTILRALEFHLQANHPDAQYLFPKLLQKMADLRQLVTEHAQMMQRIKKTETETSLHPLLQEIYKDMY
How it was run: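 HepG2 cells transiently transfected with multiplexed GAL4-UAS reporter units and exogenous chimeric NR-Gal4 proteins; 24 h compound exposure. Reporter mRNA measured by RT-PCR, 6-FAM labelling, HpaI digestion and capillary electrophoresis; gain of signal versus DMSO.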

[20] = target: human Retinoid X Receptor beta (RXRb), RXRB (gene 6257) (UniProt P28702); assay: ATG_RXRb_TRANS: Attagene TRANS-FACTORIAL HepG2 Assay for human Retinoid X Receptor beta (RXRb) (AID 2283013; active = hit-call score of the fitted dose curve at least 0.9, where 1 is the maximum)
How it was run: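 Multiplexed TRANS reporter assay in HepG2; 24 h dosing; reporter mRNA by RT-PCR/CE fluorescence; gain-of-signal relative to DMSO.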

Measured: AC50

E-selectin (Homo sapiens), sequence (P16581 whole entry, looked up): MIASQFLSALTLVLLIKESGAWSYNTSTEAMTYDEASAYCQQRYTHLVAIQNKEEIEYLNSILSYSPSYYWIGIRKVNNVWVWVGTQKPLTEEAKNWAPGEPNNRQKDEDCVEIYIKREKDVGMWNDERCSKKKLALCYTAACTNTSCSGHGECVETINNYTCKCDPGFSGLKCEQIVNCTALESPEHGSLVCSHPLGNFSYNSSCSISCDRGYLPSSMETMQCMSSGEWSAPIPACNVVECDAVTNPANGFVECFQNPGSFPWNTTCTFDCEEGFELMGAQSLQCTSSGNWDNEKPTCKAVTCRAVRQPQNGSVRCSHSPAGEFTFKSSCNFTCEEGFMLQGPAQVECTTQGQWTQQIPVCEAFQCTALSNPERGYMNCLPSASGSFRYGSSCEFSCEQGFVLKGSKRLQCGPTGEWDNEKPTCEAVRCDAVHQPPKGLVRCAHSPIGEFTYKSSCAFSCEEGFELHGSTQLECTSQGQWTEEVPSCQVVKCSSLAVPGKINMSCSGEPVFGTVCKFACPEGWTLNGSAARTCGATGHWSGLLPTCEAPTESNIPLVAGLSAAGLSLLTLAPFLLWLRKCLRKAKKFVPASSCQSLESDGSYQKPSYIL

O=S(=O)(OCC(F)F)C(F)(F)F
not listed: [14] | [15] | [16] | [17] | [18] | [19] | [20]
inactive: all other assays above

O=C(O)C(F)(F)C(F)(F)C(F)(F)C(F)(F)C(F)(F)C(F)(F)C(F)(F)C(F)(F)C(F)(F)C(F)(F)C(F)(F)C(F)(F)F
inactive: [1] | [3] | [14] | [5] | [6] | [15] | [16] | [7] | [17] | [18] | [8] | [9] | [10] | [11] | [12]
active: [1] 9.18 µM | [4] 20.6 µM and 6.79 µM | [13] 23.6 µM and 8.82 µM

O[Si](c1ccccc1)(c1ccccc1)c1ccccc1
active: [1] 30.1 µM | [4] 24.4 µM | [5] 44.4 µM | [6] 0.68 µM | [8] 6.83 µM | [10] 37.6 µM | [11] 11.9 µM | [12] 30.6 µM
inactive: [2] | [19] | [3] | [17] | [20] | [18] | [9] | [13]

N=C(N)C(F)(F)C(F)(F)C(F)(F)C(F)(F)C(F)(F)C(F)(F)C(F)(F)F
inactive: [3] | [5] | [6] | [16] | [7] | [8] | [9] | [10] | [11] | [12] | [13]
active: [1] 36.8 µM and 30 µM | [4] 50.7 µM and 24.7 µM | [10] 46.3 µM | [12] 30 µM

O=C(O)C(F)(F)C(F)(F)F
active: [10] 23 µM
inactive: [1] | [19] | [3] | [4] | [5] | [6] | [16] | [17] | [18] | [8] | [9] | [10] | [11] | [12] | [13]

Oc1ccc(Nc2ccccc2)cc1
active: [1] 0.547 µM | [4] 14.6 µM | [5] 23.4 µM | [6] 20.5 µM | [8] 20 µM | [9] 13.4 µM | [11] 9.6 µM | [12] 20 µM | [13] 69.4 nM
inactive: [19] | [3] | [16] | [18] | [10]
